Screening data (PubChem)
TRHR enhancer = allosterically enhances the human TRH receptor | P34981 | TRHR cells, fluo-8 calcium fluorescence, EC20 TRH enhancement | enhancement, % at 2 µM | 360,000 tested, 0.66% active; in the data active means enhancement above about 30%
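Enhancer read-out: after compound pinning and an initial kinetic agonist-mode read, an EC20 of TRH (10 nM final) was injected and fluo-8 calcium signal (Ex 480/Em 530) followed at 1 s/cycle for 100 cycles in TRHR-expressing cells.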
D1 antag = antagonists of human D1 dopamine receptor; P21728; HEK293 TREx D1 cells, calcium flux, dopamine EC80; stronger effect = lower value; activity change, negative = inhibition, % at 10 µM; 360,000 tested, 3.2% active; in the data active means activity change below about -30%
Target sequence (P21728 whole entry, looked up): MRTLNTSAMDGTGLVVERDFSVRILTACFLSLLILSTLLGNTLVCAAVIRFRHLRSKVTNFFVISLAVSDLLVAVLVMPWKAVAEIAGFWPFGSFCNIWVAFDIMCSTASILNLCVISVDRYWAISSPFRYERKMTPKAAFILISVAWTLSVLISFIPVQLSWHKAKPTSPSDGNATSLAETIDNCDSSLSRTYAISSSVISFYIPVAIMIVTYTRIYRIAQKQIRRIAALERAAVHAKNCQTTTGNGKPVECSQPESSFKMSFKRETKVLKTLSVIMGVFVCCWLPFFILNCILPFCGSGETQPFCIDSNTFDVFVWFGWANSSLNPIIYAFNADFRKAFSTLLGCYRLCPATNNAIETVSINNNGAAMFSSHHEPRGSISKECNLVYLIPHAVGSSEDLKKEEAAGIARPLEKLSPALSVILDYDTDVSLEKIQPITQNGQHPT
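Calcium flux readout: force-coupled, inducible Hek293 Trex D1 line, cells induced overnight at 30 C with tetracycline, dye-loaded 30–90 min at RT. Antagonism scored against EC80 dopamine challenge given 180 s after compound.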
TRHR agonist = activates the human TRH receptor; TRHR cells, calcium flux fluo-8, FDSS agonist mode; P34981; activation, % at 2 µM; 360,000 tested, 0.18% active; AID 493084
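In this calcium-flux screen, cells bearing human TRHR are dye-loaded with fluo-8, baselined for 10 cycles, then exposed to library compounds; positive kinetic calcium responses during the agonist phase mark hits, with TRH as control.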
D1 agonist = human D1 receptor agonism | P21728 | HEK293 T-REx D1 cells, calcium flux, agonist mode | activation, % at 2 µM | 360,000 tested, 1% active | AID 504660
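Tetracycline-induced HEK293 TREx D1 cells, force-coupled to calcium signalling, were dye-loaded with a no-wash calcium kit. Compound was pin-added after a 10 s baseline. Fluorescence was read kinetically at 1 cycle/s for 180 s, with calcium rises flagged as agonism.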
D1 PAM = human D1 dopamine receptor positive modulation. HEK293 TREx D1 cells, calcium flux, dopamine EC20 potentiation. AID 504651. potentiation, % at 10 µM. P21728. 360,000 tested, 0.036% active; in the data active means potentiation above about 30%
Numbers stand for hits; 0 = inactive; - = no result given. This is a sample that favours compounds with a hit; in the whole collection about 4.6% have one here. Unless noted, no stated cut-off is given here; in the data, active means activation above about 30%; inactive means the rest.

SMILES | TRHR enhancer | D1 antag | TRHR agonist | D1 agonist | D1 PAM
Cn1c(=O)n(C)c2cc(N3CCCC3)c(NC(=O)Nc3ccccc3)cc21 | 0 | 0 | 0 | 0 | 0
CC(=O)c1ccc(N2CCN(c3ccc(S(=O)(=O)NCCN(C)C)cc3[N+](=O)[O-])CC2)cc1 | 0 | 0 | 0 | 0 | 0
Cc1n[nH]c(=O)nc1NC1CCCCC1 | 0 | -44 | 0 | 0 | 0
CCC(=O)N1CCc2cc(Br)cc(S(=O)(=O)N3CCC(C(=O)N(CC)CC)CC3)c21 | 0 | 0 | 0 | 0 | 0
CCc1ccc(CNC(=O)c2cnc3sc(N4CCCCC4)nn3c2=O)cc1 | 0 | 0 | 0 | 0 | 0
COc1ccc(C2=NCCn3nc4ccccc4c32)cc1 | 0 | -45.1 | 0 | 0 | 0
CN(C(=O)CSc1nnc(-c2cccnc2)o1)C1CCCCC1 | 0 | 0 | 0 | 0 | 0
Cc1coc2cc3oc(=O)c(CC(=O)NCc4ccc(F)cc4)c(C)c3cc12 | 0 | 0 | 0 | 0 | 0
CN(C)CCCN(C(=O)c1ccc2c(c1)OCCO2)c1nc2cc3c(cc2s1)OCO3 | 0 | 0 | 0 | 0 | 0
COc1ccc(-c2c(C)nn3c(-c4ccccc4)cc(C)nc23)cc1OC | 36 | 0 | 0 | 0 | 0
O=C(CCc1c[nH]c2ccccc12)N=Nc1c(O)[nH]c2ccccc12 | 0 | -43.9 | 0 | 0 | 0
CC(=O)Nc1nc(-c2cc([N+](=O)[O-])cs2)cs1 | 0 | 0 | 0 | 0 | 0
Cc1cccc(CNC(=O)c2cc3cc(S(=O)(=O)N4CCCCC4)ccc3n2C)c1 | 0 | -46 | 0 | 0 | 0
Cc1nc2nc(SCC(=O)C(C)(C)C)[nH]c2cc1Br | 0 | -47 | 0 | 0 | 0
COc1ccccc1CC(=O)N1CCN(c2cccc(Cl)c2)CC1 | 0 | 0 | 0 | 0 | 0
CN(CCc1ccccc1)C(=O)CCc1nnc(Cc2ccc3c(c2)OCO3)o1 | 0 | 0 | 0 | 0 | 0
Cn1nnnc1SCCCNCc1cc(Br)ccc1OCc1ccccc1 | 0 | 0 | 0 | 39 | 0
Oc1c(C=NCc2ccccc2)sc2ccccc12 | 0 | 0 | 0 | 0 | 0
Cc1ccc(C(=O)N/C(=C\c2cccc([N+](=O)[O-])c2)C(=O)OCN2C(=O)c3ccccc3C2=O)cc1 | 0 | -48 | 0 | 0 | 0
O=C(NCc1ccccc1)c1onc(CSc2ccc(Cl)cc2)c1C(=O)NCC1CC1 | 0 | 0 | 0 | 0 | 0
COc1cccc(OC(=O)c2cc3ccccc3oc2=O)c1 | 0 | -30 | 0 | 0 | 0
N#CCSc1nnc2sc3ccccc3n12 | 0 | 0 | 0 | 0 | 0
COc1ccccc1NC(=O)Cn1c(SCC(=O)Nc2ccc(F)cc2)nc2ccccc21 | 0 | 0 | 0 | 0 | 0
CCc1cccc(C)c1NC(=O)c1cccnc1 | 0 | -32 | 0 | 0 | 0
Cc1cccc(N2CCN(c3nc4ccccc4c4nc(-c5ccccc5)nn34)CC2)c1C | 0 | 0 | 0 | 0 | 0
SMILES | TRHR enhancer | D1 antag | TRHR agonist | D1 agonist | D1 PAM
CCN(CC)S(=O)(=O)c1cccc(C(=O)N/N=C2\CCCC(=O)C2)c1 | 0 | 0 | 0 | 38 | 0
CN(C(=O)c1ccncc1)c1nnc(-c2ccccn2)s1 | 0 | 0 | 0 | 0 | 0
COc1ccc(S(=O)(=O)N(CC(=O)NCCSc2ccccc2)c2ccc(C)cc2)cc1 | 0 | 0 | 0 | 32 | 0
CCC(CO)N=CC1=C(O)CC(c2ccccc2)CC1=O (configuration not stated) | 32 | 0 | 0 | 0 | 0
COc1ccc(N2CCCC2)c(NC(=O)c2ccc([N+](=O)[O-])o2)c1 | 0 | -35.7 | 0 | 0 | 0
NS(=O)(=O)c1ccc(-n2nncc2C23CC4CC(CC(C4)C2)C3)cc1 | 0 | -91 | 0 | 0 | 0
CCc1cccc(NC(c2ccccc2)c2nnc(-c3ccccc3F)o2)c1 (configuration not stated) | 0 | 0 | 0 | 0 | 0
COC(=O)c1cc(NC(=O)c2ccc(F)cc2)cc(C(=O)OC)c1 | 0 | 0 | 0 | 0 | 0
COC(=O)C1=NN(C(=O)c2cccc(Cl)c2)C(O)(C(C)(C)C)C1 (configuration not stated) | 0 | 0 | 0 | 31 | 0
